# Measurements as given in PubChem BioAssay (NCATS).
# Where “and” joins values, the source holds several entries; their conditions need not be identical. Equal values may be shown once. Inconclusive results are not listed. Entries that show only a call come without a potency. Calls of active or inactive are those of the source. Unless noted, calls follow the shape of the dose curve; as a rule, active = well fitted curve in the direction sought with a large enough effect; inconclusive = small, poorly fitted or top-dose-only effect, or another doubt; inactive = no such curve, though single readings can be large; an effect the other way counts as inactive or inconclusive.
# Experiments:
# [1] = biological target: Atrial natriuretic peptide receptor 1 (Homo sapiens) (UniProt P16066); experiment: Natriuretic polypeptide receptor (hNpr1) antagonism - Pilot screen (AID 1347049; calls by dose curve;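 as to potency: agonist-evoked cGMP luminescence read 20 min after hNppA addition; potency is read from the fitted curve at half-maximal effect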); conditions: hNpr1 cells, antagonist mode cGMP read-out; series mostly up to 57.5 µM
# Chain of Atrial natriuretic peptide receptor 1 (Homo sapiens) (P16066 whole entry, looked up): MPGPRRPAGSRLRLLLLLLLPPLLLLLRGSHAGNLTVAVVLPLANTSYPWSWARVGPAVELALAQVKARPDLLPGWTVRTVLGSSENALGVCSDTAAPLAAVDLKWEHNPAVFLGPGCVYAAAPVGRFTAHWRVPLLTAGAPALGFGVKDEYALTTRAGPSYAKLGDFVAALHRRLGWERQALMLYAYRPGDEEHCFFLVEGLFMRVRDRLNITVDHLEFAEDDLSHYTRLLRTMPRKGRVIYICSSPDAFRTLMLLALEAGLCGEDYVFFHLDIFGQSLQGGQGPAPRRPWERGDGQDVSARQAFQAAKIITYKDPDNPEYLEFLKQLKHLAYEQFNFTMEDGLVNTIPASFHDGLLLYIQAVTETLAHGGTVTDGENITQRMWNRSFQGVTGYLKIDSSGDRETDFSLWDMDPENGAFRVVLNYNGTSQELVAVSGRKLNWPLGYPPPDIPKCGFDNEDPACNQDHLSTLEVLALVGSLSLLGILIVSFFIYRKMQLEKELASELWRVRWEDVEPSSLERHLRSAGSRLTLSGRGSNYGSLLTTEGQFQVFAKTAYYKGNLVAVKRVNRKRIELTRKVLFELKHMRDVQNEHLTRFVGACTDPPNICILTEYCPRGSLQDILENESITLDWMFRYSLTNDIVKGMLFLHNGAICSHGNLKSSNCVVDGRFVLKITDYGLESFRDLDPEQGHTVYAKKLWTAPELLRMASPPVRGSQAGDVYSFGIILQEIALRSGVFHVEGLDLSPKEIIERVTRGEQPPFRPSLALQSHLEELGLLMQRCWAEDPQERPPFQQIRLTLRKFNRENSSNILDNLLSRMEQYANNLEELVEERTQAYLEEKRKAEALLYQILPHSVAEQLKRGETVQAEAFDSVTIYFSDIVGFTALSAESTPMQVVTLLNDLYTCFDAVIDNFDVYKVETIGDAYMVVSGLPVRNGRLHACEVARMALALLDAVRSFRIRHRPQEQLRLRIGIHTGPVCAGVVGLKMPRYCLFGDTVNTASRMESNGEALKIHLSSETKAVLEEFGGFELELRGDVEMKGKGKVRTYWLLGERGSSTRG
# In short: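 cGMP-sensor HEK293/hNpr1 cells, 1500/well, plated overnight at 37C. 2% GloSensor reagent, 2 h RT. Compound (23 nL pin transfer) 30 min RT, baseline luminescence pre-read. 0.1 nM hNppA, 20 min RT, post-read.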
# [2] = biological target: Atrial natriuretic peptide receptor 2 (Homo sapiens) (UniProt P20594); experiment: Natriuretic polypeptide receptor (hNpr2) antagonism - Pilot subtype selectivity assay (AID 1347050; calls by dose curve; also: potency is read from the fitted curve at half-maximal effect); conditions: NPR2-expressing cells, cGMP antagonist-mode read-out; series mostly up to 38.3 µM
# Chain of Atrial natriuretic peptide receptor 2 (Homo sapiens) (P20594 whole entry, looked up): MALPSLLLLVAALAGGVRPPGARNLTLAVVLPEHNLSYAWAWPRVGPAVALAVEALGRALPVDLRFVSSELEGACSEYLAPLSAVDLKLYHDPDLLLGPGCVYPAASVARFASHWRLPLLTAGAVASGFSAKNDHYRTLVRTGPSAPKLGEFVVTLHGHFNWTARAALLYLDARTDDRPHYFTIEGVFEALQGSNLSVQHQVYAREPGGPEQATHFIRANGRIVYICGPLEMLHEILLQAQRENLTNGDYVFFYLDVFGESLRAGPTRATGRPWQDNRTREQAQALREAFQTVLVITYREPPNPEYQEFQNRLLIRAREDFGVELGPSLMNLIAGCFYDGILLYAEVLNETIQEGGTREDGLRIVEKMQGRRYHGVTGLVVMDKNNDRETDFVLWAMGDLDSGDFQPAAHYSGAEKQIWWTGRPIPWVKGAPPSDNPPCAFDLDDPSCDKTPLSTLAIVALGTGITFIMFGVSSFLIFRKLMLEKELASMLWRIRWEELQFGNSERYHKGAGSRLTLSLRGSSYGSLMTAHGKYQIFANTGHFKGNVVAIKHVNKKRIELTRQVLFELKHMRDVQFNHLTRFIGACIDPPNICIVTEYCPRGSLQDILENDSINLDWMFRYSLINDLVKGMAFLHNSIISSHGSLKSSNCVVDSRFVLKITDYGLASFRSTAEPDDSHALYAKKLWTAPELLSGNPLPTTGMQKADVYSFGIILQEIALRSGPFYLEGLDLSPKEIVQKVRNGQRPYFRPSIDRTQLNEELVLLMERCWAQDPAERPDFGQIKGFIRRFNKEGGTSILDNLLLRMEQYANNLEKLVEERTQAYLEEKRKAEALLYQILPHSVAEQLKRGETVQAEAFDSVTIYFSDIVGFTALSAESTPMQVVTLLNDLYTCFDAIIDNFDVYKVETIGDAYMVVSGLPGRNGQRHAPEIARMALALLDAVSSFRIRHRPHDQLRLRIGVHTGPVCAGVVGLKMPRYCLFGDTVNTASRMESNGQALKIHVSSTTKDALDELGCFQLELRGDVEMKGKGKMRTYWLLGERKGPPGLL
# In short: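 Luminescence from a genetically encoded cGMP luciferase biosensor in hNpr2-expressing HEK293 cells is read before and 20 min after adding 1 nM hNppC. Test compounds, in interplate 1:5 titrations, are added 30-50 min ahead of the agonist.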
# [3] = NS1 protein of Zika virus - qHTS assay to identify small molecule inhibitors in human HEK 293 cells (AID 1347053); conditions: HEK293 ZIKV MR766 infection, NS1 TR-FRET, 24 h; series mostly up to 46.1 µM; also: nearly all actives have a fitted effect of over 55% in size; also: potency is read from the fitted curve at half-maximal effect
# In short: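 TR-FRET signal from two anti-ZIKV NS1 antibodies quantified NS1 in HEK 293 cells 24 h after MR766 infection at MOI = 0.5; compounds were added 1 h before virus. Uninfected cells and infected cells defined the NS1 normalization range.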
# [4] = biological target: T1, Tyrosine-protein phosphatase non-receptor type substrate 1 (Homo sapiens) + Leukocyte surface antigen CD47 (Homo sapiens) (UniProt P78324+Q08722); experiment: CD47-SIRPalpha protein protein interaction - LANCE assay qHTS validation (AID 1347057; active = well fitted curve in the direction sought with a large enough effect in the signal ratio, with a control signal flat, not every such curve was filed as active; the % refers to the signal ratio); conditions: Recombinant CD47-His / biotin-SIRPalpha, TR-FRET ratio; series mostly up to 38.3 µM
# T1 sequence (P78324 whole entry, looked up, the tested form may be a part): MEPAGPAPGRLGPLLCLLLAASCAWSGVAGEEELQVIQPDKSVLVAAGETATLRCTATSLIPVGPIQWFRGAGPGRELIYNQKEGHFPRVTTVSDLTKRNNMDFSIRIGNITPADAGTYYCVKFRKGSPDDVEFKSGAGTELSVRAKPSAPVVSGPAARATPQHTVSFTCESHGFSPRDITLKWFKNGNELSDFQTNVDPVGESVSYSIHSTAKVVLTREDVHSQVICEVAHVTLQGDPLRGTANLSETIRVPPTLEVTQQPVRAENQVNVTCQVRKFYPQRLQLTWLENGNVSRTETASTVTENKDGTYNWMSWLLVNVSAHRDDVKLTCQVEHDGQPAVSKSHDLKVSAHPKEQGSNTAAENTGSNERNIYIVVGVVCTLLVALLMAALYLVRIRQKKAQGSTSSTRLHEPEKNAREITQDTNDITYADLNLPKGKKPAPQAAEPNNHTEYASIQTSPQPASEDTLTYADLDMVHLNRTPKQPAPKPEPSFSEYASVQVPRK
# T1 sequence (Q08722 whole entry, looked up, the tested form may be a part): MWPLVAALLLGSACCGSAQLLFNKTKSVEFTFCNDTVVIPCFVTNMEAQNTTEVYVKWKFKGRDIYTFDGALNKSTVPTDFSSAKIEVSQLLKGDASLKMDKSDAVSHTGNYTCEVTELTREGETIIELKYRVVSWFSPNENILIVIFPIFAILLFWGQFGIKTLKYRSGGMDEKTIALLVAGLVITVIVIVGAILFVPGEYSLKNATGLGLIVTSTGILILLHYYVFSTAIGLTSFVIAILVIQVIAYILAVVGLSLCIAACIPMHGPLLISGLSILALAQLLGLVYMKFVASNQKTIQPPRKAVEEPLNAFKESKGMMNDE
# In short: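 Inhibition of soluble CD47/SIRPalpha ectodomain association by titrated compounds, measured as 665/615 nm time-resolved FRET ratio after sequential 30 min room-temperature incubations.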
# [5] = biological target: T1, Tyrosine-protein phosphatase non-receptor type substrate 1 (Homo sapiens) + Leukocyte surface antigen CD47 (Homo sapiens); experiment: CD47-SIRPalpha protein protein interaction - HTRF assay qHTS validation (AID 1347058; active = well fitted curve in the direction sought with a large enough effect in the signal ratio, not every such curve was filed as active; the % refers to the signal ratio); conditions: TR-FRET HTRF CD47-His / biotin-SIRPalpha binding, ratio 665/615; series mostly up to 38.3 µM
# In short: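 Soluble extracellular domains (6His-CD47, Avi-tag-biotinylated SIRPalpha) in PBS pH 7.4 with 0.05% IGEPAL CA-630. Compounds were preincubated 30 min at RT with CD47 and anti-His-Eu, then SIRPalpha and SAV-XL665 were added. TR-FRET 665/615 ratio.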
# [6] = biological target: T1, Tyrosine-protein phosphatase non-receptor type substrate 1 (Homo sapiens) + Leukocyte surface antigen CD47 (Homo sapiens); experiment: CD47-SIRPalpha protein protein interaction - Alpha assay qHTS validation (AID 1347059); conditions: AlphaScreen CD47-His/biotin-SIRPalpha binding, LOPAC; series mostly up to 38.3 µM;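 also: bead proximity luminescence from CD47 binding SIRPalpha after compound preincubation with SIRPalpha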; also: potency is read from the fitted curve at half-maximal effect
# In short: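 SIRPalpha-biotin 25 nM + cpd, 30 min RT, dark; add CD47-His 12.5 nM, 30 min; add Ni-NTA/SAV beads 10 ug/mL, 30 min; AlphaScreen. Buffer PBS pH 7.4 + 0.05% IGEPAL CA-630. Non-biotinylated SIRPalpha as control inhibitor.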
# [7] = biological target: Parathyroid hormone/parathyroid hormone-related peptide receptor (Homo sapiens) (UniProt Q03431); experiment: qHTS for PTHR1 Agonists: Optimization Screen against the NCGC LOPAC library (AID 1347079); conditions: HEK293 GP2 PTHR1 GloSensor cAMP luminescence, 1 h; series mostly up to 57.1 µM;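 also: GloSensor cAMP luminescence in HEK-293 GP2 cells expressing human PTHR1 with IBMX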
# Chain of Parathyroid hormone/parathyroid hormone-related peptide receptor (Homo sapiens) (Q03431 whole entry, looked up): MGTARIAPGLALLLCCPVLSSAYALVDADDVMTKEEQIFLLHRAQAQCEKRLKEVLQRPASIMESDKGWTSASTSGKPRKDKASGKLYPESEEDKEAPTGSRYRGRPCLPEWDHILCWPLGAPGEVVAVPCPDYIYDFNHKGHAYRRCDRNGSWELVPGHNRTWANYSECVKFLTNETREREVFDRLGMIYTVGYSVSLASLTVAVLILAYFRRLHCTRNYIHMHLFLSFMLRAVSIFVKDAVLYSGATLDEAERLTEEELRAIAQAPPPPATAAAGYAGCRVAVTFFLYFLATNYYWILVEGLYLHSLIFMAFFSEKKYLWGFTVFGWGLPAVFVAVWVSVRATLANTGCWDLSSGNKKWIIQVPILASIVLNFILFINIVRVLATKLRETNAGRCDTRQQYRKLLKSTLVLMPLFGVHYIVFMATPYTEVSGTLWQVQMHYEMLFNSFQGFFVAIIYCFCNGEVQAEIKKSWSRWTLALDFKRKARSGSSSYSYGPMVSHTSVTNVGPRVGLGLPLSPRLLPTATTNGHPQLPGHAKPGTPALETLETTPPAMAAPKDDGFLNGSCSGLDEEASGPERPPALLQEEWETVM
# In short: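 HEK-293 GP2 cells, PTHR1 + GloSensor cAMP; 3000 cells/well, o/n. Luciferin + IBMX 0.5mM each (stock), 1 hr 37C. Cpd titration, 1 hr 37C. Lum after 15 min RT. Ctrl M-PTH(1-15) top 10uM.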
# [8] = qHTS of pediatric cancer cell lines to identify multiple opportunities for drug repurposing: Primary screen for DAOY cells (AID 1347090); conditions: DAOY medulloblastoma viability, CellTiter-Glo luminescence, 48 h; series mostly up to 46 µM; also: nearly all actives have a fitted effect of over 55% in size; also: potency is read from the fitted curve at half-maximal effect
# In short: (§1)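 Viability measured as metabolically active cells via CellTiter-Glo luminescence following 48 hours of compound exposure, 11-point dilutions in confirmatory testing. 500-1,000 cells/well plated 5 hours before dosing; controls were DMSO and 2.3 µM bortezomib.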
# [9] = qHTS of pediatric cancer cell lines to identify multiple opportunities for drug repurposing: Primary screen for SJ-GBM2 cells (AID 1347091); conditions: SJ-GBM2 viability, CellTiter-Glo luminescence, 48 h; series mostly up to 46 µM; also: potency is read from the fitted curve at half-maximal effect
# In short: as §1
# [10] = qHTS of pediatric cancer cell lines to identify multiple opportunities for drug repurposing: Primary screen for TC32 cells (AID 1347089); conditions: TC32 Ewing sarcoma viability, CellTiter-Glo luminescence, 48 h; series mostly up to 45.8 µM; also: nearly all actives have a fitted effect of over 60% in size; also: potency is read from the fitted curve at half-maximal effect
# In short: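 TC32 cells, 500-1,000/well in growth medium, compound-treated 48 h at 37 °C; viability from CellTiter-Glo luminescence. Primary screen: MIPE 11-point (0.78 nM–46 µM final), NPC 8-point (0.59 nM–46 µM final); confirmatory at 11-point dilutions.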
SMILES,Potency [1],Potency [2],Potency [3],outcome [4],outcome [5],Potency [6],outcome [7],Potency [8],Potency [9],Potency [10],outcome [1]
O=C1c2c(O)cc(O)cc2OC(c2ccc(O)c(O)c2)C1O (stereo not given),inactive,inactive,inactive,inactive,inactive,inactive,inactive,inactive,inactive,–,–
CC1(C)C(=O)N(CCN2CCC(C(=O)c3ccc(F)cc3)CC2)c2ccccc21,inactive,inactive,inactive,inactive,–,inactive,inactive,–,inactive,inactive,–
COc1cc2c(cc1OC)C1CC(=O)C(CC(C)C)CN1CC2 (stereo not given),inactive,inactive,inactive,inactive,inactive,inactive,inactive,inactive,inactive,inactive,–
COc1cc2nc(N3CCN(C(=O)C4CCCO4)CC3)nc(N)c2cc1OC (stereo not given),inactive,inactive,inactive,–,–,–,inactive,inactive,inactive,inactive,–
O=C(c1ccccc1)c1ccc2n1CCC2C(=O)O (stereo not given),inactive,inactive,inactive,inactive,inactive,inactive,inactive,–,inactive,inactive,–
O=c1cc(N2CCOCC2)oc2c(-c3ccccc3)cccc12,inactive,inactive,inactive,inactive,inactive,inactive,inactive,–,16.6 µM (active),–,–
Cc1c(OCC(F)(F)F)ccnc1CS(=O)c1nc2ccccc2[nH]1 (stereo not given),–,–,inactive,inactive,inactive,inactive,inactive,inactive,inactive,inactive,–
CCN(CC)C(=S)SSC(=S)N(CC)CC,2.39 µM (active),5.21 µM (active),8.33 µM (active),inactive,inactive,inactive,inactive,11.8 nM (active) and 49.5 nM (active) and 133 nM (active),4.69 µM (active),989 nM (active) and 4.19 µM (active),–
Nc1ccn([C@@H]2O[C@H](CO)[C@@H](O)C2O)c(=O)n1 (stereo not given in full),inactive,inactive,inactive,–,–,–,inactive,inactive,inactive,–,–
CN(C)CCCC1(c2ccc(F)cc2)OCc2cc(C#N)ccc21 (stereo not given),inactive,inactive,inactive,inactive,inactive,inactive,inactive,–,inactive,inactive,–
O=c1c(O)c(-c2ccc(O)cc2O)oc2cc(O)cc(O)c12,inactive,inactive,inactive,–,–,1.85 µM (active),inactive,inactive,inactive,inactive,–
Oc1ccc2ccccc2c1SSc1c(O)ccc2ccccc12,–,–,inactive,inactive,inactive,inactive,inactive,–,–,inactive,inactive; inac
CC(C)c1ccc2c(c1)c(SC(C)(C)C)c(CC(C)(C)C(=O)O)n2Cc1ccc(Cl)cc1,inactive,inactive,inactive,inactive,inactive,inactive,inactive,23.5 µM (active),20.9 µM (active),–,–
C[C@@H](N)C1CCC(C(=O)Nc2ccncc2)CC1 (stereo not given in full),–,inactive,inactive,inactive,inactive,inactive,inactive,inactive,7.43 µM (active),inactive,–
CNC[C@H](O)c1ccc(O)c(O)c1,inactive,inactive,inactive,inactive,inactive,inactive,inactive,inactive,inactive,inactive,–
Cc1cc(O)c2c(c1)C(=O)c1cc(O)cc(O)c1C2=O,23.9 µM (active),–,inactive,inactive,–,inactive,inactive,–,inactive,inactive,–
CC1(C)NC(=O)N(c2ccc([N+](=O)[O-])c(C(F)(F)F)c2)C1=O,–,inactive,inactive,inactive,–,inactive,inactive,inactive,inactive,inactive,–
C[C@H](Cc1ccc(O)c(O)c1)[C@@H](C)Cc1ccc(O)c(O)c1,inactive,inactive,inactive,inactive,inactive,inactive,inactive,–,–,–,–
Cc1cccc(-c2[nH]ncc2-c2ccc3ncccc3n2)n1,–,–,inactive,inactive,inactive,inactive,–,inactive,inactive,inactive,–
COc1ccc2cc([C@H](C)C(=O)O)ccc2c1,inactive,inactive,inactive,inactive,inactive,inactive,–,inactive,inactive,inactive,–
O=C(O)c1cccnc1Nc1cccc(C(F)(F)F)c1,inactive,inactive,inactive,inactive,inactive,inactive,inactive,inactive,inactive,inactive,–
Nc1nc(OCc2ccccc2)c2[nH]cnc2n1,inactive,inactive,inactive,inactive,inactive,inactive,inactive,inactive,–,inactive,–
Cc1cc(Cl)ccc1OCCCC(=O)NO,–,–,inactive,inactive,inactive,inactive,–,9.35 µM (active),–,5.23 µM (active),–
